Data published in PubChem BioAssay (NCATS).
Values joined by “and” are separate entries in the source; they are usually repeats but may differ in a detail not shown here. Equal values may be shown once. Records with an inconclusive call do not appear. Some structures have more than one record in an assay (separate samples or runs), and their calls can disagree. Active and inactive are the calls of the source. The call rests on the fitted dose curve; in most records, active means well fitted curve in the direction sought with a large enough effect; inconclusive means small, poorly fitted or top-dose-only effect, or another doubt; inactive means no such curve, though single readings can be large; an effect the other way counts as inactive or inconclusive.

Tests used:
[1] = Identifying Small Molecule Inhibitors of Pancreatic Cancer Stem Cells (SN12C, Spheroid) (AID 1259360); settings: Potency: SN12C spheroid viability
In short: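 Cytotoxicity read by CellTiter-Glo luminescence after 48 h compound exposure at 37C; percent activity scaled between DMSO-treated cells and cell-free wells. Spheroid formats used cells pre-formed 14 days in stem cell media on hydrogel.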

[2] = Identifying Small Molecule Inhibitors of Pancreatic Cancer Stem Cells (Panc1, Adherent) (AID 1259362); settings: Potency: viability
In short: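 Luminescent ATP readout (CellTiter-Glo) quantifies surviving cells after a 48 h drug incubation. Normalization uses DMSO wells as no inhibition and media-only wells as full inhibition; bortezomib served as positive control.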

[3] = qHTS of pediatric cancer cell lines to identify multiple opportunities for drug repurposing: Primary screen for DAOY cells (AID 1347090); further: nearly all actives have a fitted effect of over 55% in size
In short: (§1)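 Eight- or eleven-point concentration series, 48 h treatment at 37 degrees C in growth media; readout CellTiter-Glo luminescence. Potency and efficacy were taken from the concentration-response curves.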

[4] = qHTS of pediatric cancer cell lines to identify multiple opportunities for drug repurposing: Primary screen for A673 cells (AID 1347092); further: nearly all actives have a fitted effect of over 45% in size
In short: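 Luminescence from CellTiter-Glo, taken after 15 min at room temperature, served as the proxy for metabolically active cells following 48 h treatment. Both potency and efficacy were taken from curves fitted to the titration data.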

[5] = qHTS of pediatric cancer cell lines to identify multiple opportunities for drug repurposing: Primary screen for SK-N-MC cells (AID 1347093)
In short: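 Metabolically active cells were quantified by ATP-dependent luminescence (CellTiter-Glo, 15 min at room temperature) following 48 h treatment. Cells had been plated at 500-1,000 per well and settled for 5 h beforehand.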

[6] = qHTS of pediatric cancer cell lines to identify multiple opportunities for drug repurposing: Primary screen for NB-EBc1 cells (AID 1347095)
In short: (§2)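 Viability was measured as metabolically active cells after 48 hours of treatment, read by CellTiter-Glo luminescence. Compounds were tested at multiple final concentrations, giving concentration-response curves.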

[7] = P-glycoprotein substrates identified in KB-3-1 adenocarcinoma cell line, qHTS therapeutic library screen (AID 1346986); further: nearly all actives have a fitted effect of over 60% in size;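 further: potency is for cytotoxicity meaning loss of cell viability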
In short: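 KB-3-1 parental cells and P-gp-overexpressing KB-8-5-11 (colchicine omitted during assay) plated at 500 cells/well, dosed in dose-response, incubated 72 h at 37 degree C. CellTiter-Glo luminescence read; KB-8-5-11 also tested with tariquidar.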

[8] = P-glycoprotein substrates identified in KB-8-5-11 adenocarcinoma cell line, qHTS therapeutic library screen (AID 1346987); further: nearly all actives have a fitted effect of over 65% in size
In short: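 KB-8-5-11: colchicine-selected sub-line of KB-3-1 over-expressing P-gp; assay medium lacked colchicine. 72 h drug exposure at 37 degree C, CellTiter-Glo.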

[9] = qHTS of pediatric cancer cell lines to identify multiple opportunities for drug repurposing: Primary screen for SJ-GBM2 cells (AID 1347091)
In short: as §1

[10] = qHTS of pediatric cancer cell lines to identify multiple opportunities for drug repurposing: Primary screen for TC32 cells (AID 1347089); further: nearly all actives have a fitted effect of over 60% in size
In short: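 qHTS, TC32, 48 h drug treatment, CellTiter-Glo luminescence as a proxy for metabolically active cells; primary top concentration 46 µM (MIPE 11-pt, NPC 8-pt); confirmatory 11-pt.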

[11] = qHTS of pediatric cancer cell lines to identify multiple opportunities for drug repurposing: Primary screen for BT-37 cells (AID 1347094)
In short: as §2

[12] = NS1 protein of Zika virus - qHTS assay to identify small molecule inhibitors in human HEK 293 cells (AID 1347053); further: nearly all actives have a fitted effect of over 55% in size
In short: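 HEK 293 cells, seeded 20 h at 37 C, were pretreated with compound 1 h, then infected with ZIKV MR766 (MOI = 0.5) for 24 h. NS1 was read by TR-FRET with two anti-NS1 antibodies, normalized to uninfected and infected wells.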

Measured: Potency
Potency means the concentration at half of the fitted maximal effect.

CCCCN1CCC(CNC(=O)c2c3n(c4ccccc24)CCCO3)CC1
inactive: [1] | [2]
active: [3] 1.87 µM | [4] 1.48 µM | [5] 4.69 µM | [6] 13.2 µM

c1cc(-c2cnn3cc(-c4ccc(OCCN5CCCCC5)cc4)cnc23)ccn1
active: [7] 6.51 µM | [8] 2.35 µM and 10.3 µM | [3] 18.7 µM | [9] 16.6 µM | [4] 4.69 µM | [5] 9.35 µM
inactive: [1]

C=CC(=O)Nc1cc2c(Nc3ccc(F)c(Cl)c3)ncnc2cc1OCCCN1CCOCC1
active: [1] 20.9 µM | [8] 18.4 µM | [3] 18.7 µM | [9] 16.8 µM | [4] 4.69 µM | [5] 2.35 µM | [11] 6.85 µM | [6] 18.7 µM
inactive: [7] | [10]

COc1ccc(OC)c(-c2nnc3ccc(-c4ccc(OC)c(O[C@@H]5CCOC5)c4)nn23)c1
active: [1] 18.7 µM | [8] 4.61 µM | [12] 9.35 µM | [4] 14.8 µM | [5] 18.7 µM | [11] 27.3 µM
inactive: [10]

CCC(=C(c1ccccc1)c1ccc(OCCN(C)C)cc1)c1ccccc1
inactive: [10] | [3]
active: [1] 18.7 µM

COc1ccc2c(c1)CC[C@@H](CN(C)CC(=O)O)[C@H]2c1ccccc1
active: [10] 3.7 µM | [3] 2.96 µM | [9] 1.18 µM | [4] 1.87 µM | [5] 1.18 µM | [11] 6.11 µM | [6] 0.662 µM
1.66 µM (active) and inactive: [8]
inactive: [1]

Cn1c2cc(S(C)=O)sc2c2cnn(Cc3cccc(N)c3)c(=O)c21 (centres undefined)
not listed: [2] | [7]
inactive: all other assays above

C[C@]1(CO)CN(c2cc(C(=O)Nc3ccc4c(c3)-c3c(c(C(N)=O)nn3-c3ccc(F)cc3)CC4)c(Cl)cn2)C[C@@]1(C)CO
active: [7] 5.8 µM | [12] 4.69 µM | [10] 18.6 µM | [3] 11.8 µM | [9] 6.62 µM | [4] 9.35 µM | [5] 1.48 µM | [6] 5.9 µM
inactive: [1] | [8]

O=C(C=Cc1c(C(=O)O)[nH]c2cc(Cl)cc(Cl)c12)Nc1ccccc1
not listed: [5] | [7]
inactive: all other assays above

Cn1c(=O)n(-c2ccc(C(C)(C)C#N)cc2)c2c3cc(-c4cnc5ccccc5c4)ccc3ncc21
active: [1] 0.148 µM | [8] 366 nM and 18.7 nM | [9] 0.0662 µM | [4] 0.0296 µM | [11] 0.0544 µM | [6] 0.372 µM

C=C1C(=CC=C2CCCC3(C)[C@@H]([C@H](C)C=CC=CC(O)(CC)CC)CC[C@@H]23)C[C@@H](O)C[C@@H]1O (some centres undefined)
active: [1] 18.7 µM | [3] 23.5 µM | [9] 20.9 µM | [4] 18.7 µM | [5] 6.62 µM | [6] 18.7 µM
inactive: [7] | [8] | [12] | [10]

COc1cc(C(C)C)c2c(c1)S(=O)(=O)N(COc1cc(=O)n3cccc(OCCN4CCCCC4)c3n1)C2=O
active: [9] 26.4 µM | [4] 7.43 µM | [5] 3.72 µM
inactive: [1] | [7] | [8] | [10]

CC(C)c1ccccc1Cc1cc(C(=O)Nc2ccc(S(=O)(=O)c3ccccc3C(C)(C)C)cc2)c(O)c(O)c1O
active: [8] 9.35 µM | [3] 29.6 µM | [9] 2.96 µM | [4] 18.7 µM | [11] 24.3 µM | [6] 2.35 µM
inactive: [1] | [10]

CC1=C(CO)C(=O)O[C@@H]([C@@H](C)[C@H]2CC[C@H]3[C@@H]4C[C@H]5O[C@]56[C@@H](O)C=CC(=O)[C@]6(C)[C@@H]4CC[C@]23C)C1
active: [1] 1.66 µM | [2] 2.96 µM | [8] 1.18 µM | [12] 1.48 µM | [10] 2.34 µM | [3] 0.743 µM | [9] 0.372 µM | [4] 0.372 µM | [11] 2.17 µM | [6] 0.469 µM

CN(c1ncccc1CNc1nc(Nc2ccc3c(c2)CC(=O)N3)ncc1C(F)(F)F)S(C)(=O)=O
active: [1] 20.9 µM | [7] 5.17 µM | [12] 11.8 µM | [10] 13.1 µM | [3] 18.7 µM | [9] 3.32 µM | [4] 4.69 µM | [5] 2.96 µM | [6] 4.69 µM

COC(=O)c1ccc2c(C(=Nc3ccc(N(C)C(=O)CN4CCN(C)CC4)cc3)c3ccccc3)c(O)[nH]c2c1
inactive: [12]
active: [1] 18.7 µM | [10] 10.4 µM | [3] 0.59 µM | [9] 16.6 µM | [4] 0.296 µM | [11] 3.85 µM | [6] 2.09 µM

O=C(Nc1cc(C(F)(F)F)cc(C(F)(F)F)c1)c1cc(Cl)ccc1O
active: [1] 0.833 µM | [2] 0.0332 µM | [8] 187 nM and 820 nM | [12] 2.64 µM | [3] 0.59 µM | [9] 0.235 µM | [4] 4.69 µM | [5] 0.469 µM | [6] 0.296 µM
